# Pf Dd2 inh = qHTS Primary assay for Inhibitors of Plasmodium falciparum Dd2 growth in vitro. P. falciparum Dd2 growth, SYBR Green, 72 h. Potency, µM (highest dose often 28.9 µM), inactives show at the top dose activity, negative = inhibition, usual class: inhibitors. 120,000 tested, 4.3% active; active = well fitted inhibition curve with a large enough effect;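 note: plate controls were DMSO vehicle for no effect and reference drug for full effect; nearly all actives have a fitted effect of over 65% in size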
#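 Readout: SYBR Green fluorescence, 485 nm excitation, 535 nm emission, after ~16 h lysis at 37C. Before that, Dd2-infected red cells (2.5% hematocrit) grew 72 h with compound, 29 uM top final concentration.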
# * marks the source's active call; other numbers are inactive results; i = inactive; [ ] = another dose, or the depositor's remark. The entries come from a sample that favours hits as a whole. Potency is the fitted concentration of half-maximal effect.
SMILES,Pf Dd2 inh
COc1ccc(C(=O)N2CCC(c3n[nH]c(=O)n3Cc3ccc(F)cc3)CC2)cc1,i
O=C(C[C@@H]1CCNC[C@@H]1Cc1cc(-c2ccccc2)on1)NC1CCCCC1,i
O=C(Cc1ccsc1)Nc1ccc2c(N3CCCC3)ncnc2c1,5.01µM*
Cc1cnn(CCC(=O)N2CCC(C3CCN(S(C)(=O)=O)CC3)C2)c1 (stereo unspecified),0.9%
NC(=O)c1ccccc1NC(=O)CN1c2ccccc2S(=O)(=O)c2ccccc21,10µM*
CCN(CC)Cc1nc(C2(O)CCN(Cc3ccccc3)CC2)cs1,-15.6%[44.1 µM]
Cc1cc(OC2CN([S+](=O)([O-])c3ccc(C(F)(F)F)cc3)C2)ccc1F,-6.9%
COCCN(C)C[C@H]1C[C@@H](CO)CN(C(=O)c2ccc(F)cc2C)C1,-11.9%
COc1cccc(C2CNC(=O)c3nc(Cn4nc(C)c(C)c4C)[nH]c3C2)c1 (stereo unspecified),10µM*
O=S(=O)(c1cccs1)N1CC(c2noc(C3CCCN3CC3CC3)n2)C1 (stereo unspecified),2.82µM*
O=C1NCCCCCCN(C(=O)c2ccco2)[C@H]2C[C@H](c3nc(Cc4ccccc4)no3)C[C@@H]12,7.94µM*
COCC(=O)NC1CCC12CCN(C(=O)C1CCOCC1)CC2 (stereo unspecified),-16.1%
COC1CN(C2CCN(C(=O)c3cnccn3)CC2)C12CCOCC2 (stereo unspecified),-4.9%
O=C(c1ccco1)N1CCCC(c2nc(CCOCC3CCOCC3)no2)C1 (stereo unspecified),-17.9%
COc1cccc(-c2cn3c(n2)N(C(=O)Cc2ccsc2)CCC3)c1,-2.0%
COc1cc(CN2CCC3(CC2)CN(c2ccncn2)CC3CO)ccc1F (stereo unspecified),-13.4%
Cc1ncc2c(c1CNCC1(O)CNCCOC1)CCNC2 (stereo unspecified),8.7%
N#Cc1cccc(C(=O)N2CCOCCNC(=O)CC2)c1,13.7%
CC(=O)c1ccc(NC(=O)c2ccc(-c3nc(CSc4ccccc4)c(C)o3)cc2)cc1,-24.5%
O=C(Cc1ccsc1)NCc1nnc2ccc(-c3ccccc3)nn12,3.3%
COc1ccc(C(=O)Nc2cc(C(C)C)c(O)c(S(=O)(=O)c3ccc(OC)cc3)c2C)cc1,i
Cc1cc(C)cc(NC(=O)CN2C(=O)c3ccccc3Sc3ccc(C(=O)N4CCOCC4)cc32)c1,1.6%
c1cc(CN2CCC(Oc3nccnc3N3CCOCC3)C2)ccn1 (stereo unspecified),-25.5%
CN(C)C(=O)c1cc2c(s1)CCC(C(=O)N1CCN(c3cccc(Cl)c3)CC1)C2 (stereo unspecified),5.01µM*
CCN1C(=O)C2(CCN(S(=O)(=O)c3ccc(C(F)(F)F)cc3)CC2)c2ccccc21,i
SMILES,Pf Dd2 inh
COc1cccc(-c2cc3c(=O)n(CCNC(=O)c4cc(Cl)ccc4F)ccn3n2)c1,-10.8%
CCCCNC(=O)CC(c1cccc(OC)c1)c1c[nH]c2ccccc12 (stereo unspecified),i
COc1ccc(CN2C[C@H](O)C[C@H]2c2nc(-c3cccc([N+](=O)[O-])c3)no2)c(OC)c1OC,-13.4%
Cc1ccc(CN2CCC(Cc3nnc(CO)n3-c3ccccc3)CC2)o1,25.0%
COc1cccc2ccc(-c3c(-c4ccccc4)ncn3CCNC(C)=O)nc12,-28.1%
CC(C)c1ccc(CC(=O)N2CCCc3ncc(C(=O)Nc4cccc(Cl)c4)cc32)cc1,12.6µM*
Cc1noc(C)c1-c1cc(-c2cnn(C)c2)cn2cncc12,-8.8%[44.1 µM]
COc1ccc(-c2cc(N3CCCC(NC(=O)c4cc(Cl)ccc4OC)C3)n[nH]2)cc1 (stereo unspecified),-10.0%
Cc1cccn2c(=O)cc(CN3CCC4(CC3)C(C(=O)O)CC(=O)N4C)nc12 (stereo unspecified),-7.0%
CN1C(=O)CCc2cc(NC(=O)Cc3ccccc3Cl)ccc21,-9.9%
Cc1cc(F)ccc1NC(=O)c1cc(-c2ccc[nH]2)n[nH]1,i
O=C(NCc1cccnc1)c1ccc(-c2ccc(N3CCSCC3)nc2)cc1,i
Cc1ccn2c(=O)c(C(=O)NCc3ccccc3Cl)c(O)nc2c1,37.6%
Cc1ccccc1NC(=O)CN1C(=O)C(c2ccccc2)=NC12CCCCCC2,i
COc1cccc(NC(=O)c2cccn(Cc3ccccc3C)c2=O)c1,i
COCCN1CCCN(C(=O)c2ccoc2)c2ccccc21,-23.9%
COc1ccc(C(=O)N2CCC(N3C[C@H](O)C[C@H]3C(=O)NCc3cccnc3)CC2)cn1,-4.5%
CN(Cc1ccc(N2CCNC2=O)cc1)CC1CCCN(CCc2ccc(F)cc2)C1 (stereo unspecified),12.6µM*

# Compound activity from PubChem BioAssay.
